Test [1] is described as follows: yeast 75Q aggregation reduction – 75Q-TubU reporter (AID 1593). As to conditions: Yeast 75Q polyglutamine aggregation reporter.
Test [2] can be described thus: restoration of touch response, mutant HTT neurons – whole organism, C. elegans mechanosensory neurons, N-terminal huntingtin (AID 1599). As to conditions: C. elegans polyQ-huntingtin mechanosensory neurons, stronger effect = higher value.
Test [3] can be described thus: blockers of cytochrome c efflux from mitochondria – biochemical, purified mitochondria (AID 1603).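 Further: mouse liver mitochondria challenged with calcium chloride; signal normalized to the plate average as 100%.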 Particulars: stronger effect = lower value.
A short description of test [4]: polyglutamine aggregate formation blockers (AID 1604). As to conditions: polyglutamine-induced protein aggregation inhibition assay; stronger effect = higher value; tested at 2.5 µM.
Test [5] can be described thus: glutamate transport activators, MN-1 cells, MN-1 cell line (AID 1612).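 Further: tested at 1 µM final; 0% = mean of DMSO vehicle wells on each plate; positive means more glutamate uptake than control and negative means less.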 As to conditions: MN-1 motor neuron cells, stronger effect = higher value.
Test [6] in a line: 75Q-TubH aggregate inhibition, S. cerevisiae, yeast (AID 1616). As to conditions: S. cerevisiae 75Q-TubH polyglutamine aggregation suppression; stronger effect = higher value.
The nature of test [7]: P. berghei load reduction in hepatocytes – cell-based, HepG2, luciferase luminescence, HepG2 viability, primary screen (AID 624349; in the data active means parasite load remaining mostly below about 12%, no sharp cut-off; inactive means mostly above about 10%;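 further: 100% = mean of DMSO negative control wells on the same plate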). As to conditions: P. berghei liver stage in HepG2, luciferase luminescence, concentration not given here; parasite load remaining: stronger effect = lower value; viability: measured here: HepG2 viability without parasites.
Test [8] is described as follows: EMT-state selective cytotoxicity in co-culture – imaging, PC-3E GFP, TEM4-18 mCherry, primary screen (AID 1345086;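 active means compounds killing one labelled cell type while sparing the other, by normalised counts and ratio limits, not self-fluorescent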;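 on all read-outs here: cells exposed to compound for 72 h before imaging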;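 on red/green cell ratio (normalised): normalised mesenchymal count divided by normalised epithelial count so high means epithelial killing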). Particulars: PC-3E GFP / TEM4-18 mCherry co-culture, imaging cell counts, at 1 µM; for red/green cell ratio (normalised): actives lie on both sides.
Test [9] can be described thus: blockers of polyQ-driven CASP3 activation – cell-based (AID 1583). Particulars: polyglutamine-induced caspase-3 activation, cell assay; stronger effect = higher value;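 tested at 10 µM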.
A short description of test [10]: compounds altering circadian rhythm period length – cell-based, LOPAC library, luminescence reporter (AID 2774).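 Further: values are relative to mean of DMSO wells on each plate.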 Particulars: circadian reporter cells, at 7 µM, actives lie on both sides.
For test [11], the system named is Hepatitis C virus NS3 helicase. Description: blockers of NS3h binding to ssDNA – biochemical, fluorescence polarization, LOPAC1280 library, primary screen (AID 687035; in the data active means inhibition above about 37%). As to conditions: Purified HCV NS3 helicase, Cy5-dT15 ssDNA binding fluorescence polarization; stronger effect = higher value; concentration not given here.
The nature of test [12]: compounds altering Cy5-DNA-NS3h complex signal – biochemical, LOPAC1280, artefact control for HCV NS3 helicase inhibitor project (AID 687037). As to conditions: Cy5-DNA-NS3h complex fluorescence interference counterscreen. For orientation: A counterscreen serves to expose hits that act by an unwanted route or on another target.
Test [13] has as its system Aerobactin synthetase IucA (Klebsiella pneumoniae). The test can be described thus: inhibition of K. pneumoniae IucA enzyme – biochemical, Tocris library, absorbance (AID 1345561).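 Further: 100% = enzyme without compound and 0% = no enzyme.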 Particulars: purified IucA enzyme assay, absorbance (OD) read-out; stronger effect = lower value;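 tested at 8 µM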.
In test [14] the test system is Aerobactin synthetase IucA (Klebsiella pneumoniae, hypervirulent). The test can be described thus: biochemical IucA inhibition screen of LOPAC library by absorbance (AID 1346212).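 Further: 100% = no compound wells and 0% = no enzyme wells.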 As to conditions: IucA enzyme assay, absorbance (OD) readout; stronger effect = lower value;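 tested at 8 µM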.
Test [15] is described as follows: viability loss with induced miR-34 in A549 – imaging, A549 dox-inducible miR-34, nuclei and caspase counts, primary screen (AID 1347080;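 active means compounds whose cell count with miR-34 switched on is under 0.7 times the count with it off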). Particulars: A549 miR-34 inducible, Hoechst nuclei count, 48 h.
Test [16] is described as follows: blockers of cellular phospholipid synthesis – cell-based, LOPAC library, screen 4, primary screen (AID 1347384). As to conditions: animal cells, phospholipid biosynthesis inhibition screen; at 10 µM.
The nature of test [17]: galactose survival enhancers in mitochondrial complex I cybrids – cell-based, galactose medium, ATP luminescence, primary screen (AID 1645843;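 active means z-score of at least 1.8 in each of two replicates, scored against plate mean and spread of sample wells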;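 further: positive z means more ATP and so rescue of galactose-driven cybrid death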). Particulars: complex I mutant cybrid cells, 72 h, stronger effect = higher value.
Test [18] has as its target Mitogen-activated protein kinase 7 (Homo sapiens) (UniProt Q13164). The test can be described thus: Gal4-ERK5 driven luciferase induction – cell-based, HTS, primary screen (AID 1508626;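 active means luciferase signal above three times the same-plate solvent-only control wells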;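 further: luciferase driven by Gal4-ERK5 fusion binding five Gal4 sites before minimal TATA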). As to conditions: HeLa Gal4-ERK5 transactivation, 18 h, at 5 µM, stronger effect = higher value.
Test [19] can be described thus: MELAS cybrid and Rieske KO viability enhancers – cell-based, MELAS cybrids, Rieske KO mouse fibroblasts, CellTiter-Glo, primary screen (AID 1508586;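 active means mean z-score across replicates of 1.96 or higher in either the MELAS or the Rieske mutant cell line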;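 further: z relative to plate mean and SD of compound and empty wells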). Particulars: low glucose. In general terms: Cellular ATP, detected with luciferase, serves as a proxy for viable cell number.
Setting [20] is: measured here: epithelial PC-3E GFP cell survival.
Where [21] appears, read: measured here: mesenchymal TEM4-18 mCherry cell survival.
The mark [22] stands for this setting: measured here: relative caspase fold change +Dox/-Dox.
Setting [23] is: measured here: total cells with miR-34 induction, stronger effect = lower value.
[24] abbreviates: measured here: total cells without miR-34 induction.

Data on five compounds can be found in PubChem BioAssay.

Values joined by “and” are separate entries in the source; they are usually repeats but may differ in a detail not shown here. Identical values can stand only once. For some assays here: Results with a measured potency or affinity are listed apart. Active and inactive are the calls of the source. Unless noted, how the calls were made is not given here.

Sequence of Mitogen-activated protein kinase 7 (Homo sapiens) (Q13164 whole entry, looked up, the tested form may be a part): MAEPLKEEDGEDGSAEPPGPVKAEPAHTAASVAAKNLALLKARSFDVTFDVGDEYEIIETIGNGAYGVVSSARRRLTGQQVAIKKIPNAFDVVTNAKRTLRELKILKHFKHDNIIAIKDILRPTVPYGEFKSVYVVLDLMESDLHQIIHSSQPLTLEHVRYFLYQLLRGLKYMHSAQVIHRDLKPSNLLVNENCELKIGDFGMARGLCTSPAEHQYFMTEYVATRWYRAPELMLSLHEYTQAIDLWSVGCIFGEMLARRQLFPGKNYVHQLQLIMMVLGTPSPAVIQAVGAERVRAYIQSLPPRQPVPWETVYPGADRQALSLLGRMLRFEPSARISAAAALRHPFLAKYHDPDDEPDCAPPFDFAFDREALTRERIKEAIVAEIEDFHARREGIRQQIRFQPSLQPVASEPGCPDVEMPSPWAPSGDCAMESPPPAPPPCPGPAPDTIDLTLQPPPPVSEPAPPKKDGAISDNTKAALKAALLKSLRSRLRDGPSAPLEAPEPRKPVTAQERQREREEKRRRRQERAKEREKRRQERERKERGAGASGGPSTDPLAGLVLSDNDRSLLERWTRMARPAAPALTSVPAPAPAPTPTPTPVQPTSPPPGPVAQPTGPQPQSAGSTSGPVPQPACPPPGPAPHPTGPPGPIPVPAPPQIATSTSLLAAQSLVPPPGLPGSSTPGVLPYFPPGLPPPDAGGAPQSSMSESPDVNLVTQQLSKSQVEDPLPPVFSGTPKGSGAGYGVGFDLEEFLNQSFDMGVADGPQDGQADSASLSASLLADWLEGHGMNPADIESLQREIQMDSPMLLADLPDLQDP

Broadly, the viability is a read-out of living cells in per cent, often relative to untreated cells. As to `CO[C@H]1[C@H](O)[C@@H](O[C@H]2CC[C@]3(C=O)C4CC[C@]5(C)[C@@H](C6=CC(=O)OC6)CC[C@]5(O)C4CC[C@@H]3C2)O[C@@H](C)[C@@H]1O` (stereo not given in full), the score in test [1] worked out at 1.12. Moreover, in [2], the rescue above control was -6.49. Moreover, the cytochrome c release ratio in [3] was determined as 1.41. In test [4], the inhibition of aggregation turned out to be 0%. For the same compound, the glutamate uptake change in test [5] amounted to 3.74%. The aggregation suppression score in test [6] was 1.22. In [7], the parasite load remaining is 56.4% (inactive). Besides, the viability in [7] was determined as 41.4%. In addition, in test [8], the red/green cell ratio (normalised) is 0.18 (inactive). Besides, the normalised cell number stood at 0.18 in test [8] (setting [20]) and 0.03 in test [8] (setting [21]).

What is called inhibition is the change of the read-out against control, counted positive when it falls. By remaining activity is commonly meant the signal under treatment as a percentage of the control signal. As to `C[N+](C)(C)CC#CCN1CCCC1=O`, the inhibition was 23.8% in test [9] and -1% (inactive) in [11]. The compound further gave a score in test [1] of 1.29. In [2], this compound gave a rescue above control of 8.8. For the same compound, in test [3], the cytochrome c release ratio came to 1.02. Moreover, the inhibition of aggregation in test [4] was found to be 53.5%. This compound showed a glutamate uptake change in test [5] of 7.8%. The compound also yielded an aggregation suppression score in test [6] of 1.08. For the same compound, the period change in test [10] was -0.1 h (inactive). Further, the fluorescence ratio (interference) in [12] is 1 (inactive). For the same compound, the remaining activity was 124% (inactive) in test [13] and 112% (inactive) in [14]. Also, the fold change in test [15] (stronger effect = lower value) was 1.08 (inactive) and 0.881 (inactive); in [15] (setting [22]) it was 1.78 and 1.33. The cell count in [15] (setting [23]) was 9690 and 9120; in test [15] (setting [24]) it was 8970 and 10300. For the same compound, the outcome in test [16] was inactive. The z-score in test [17] is 0.5 (inactive) and 0.575 (inactive).

As for `NCCc1c[nH]c2ccc(C(N)=O)cc12`, in test [10], the period change is -0.055 h (inactive). Also, in [11], the inhibition is -3% (inactive). In addition, in [12], the fluorescence ratio (interference) was 1 (inactive). The remaining activity is 111% (inactive) in [13] and 90% (inactive) in [14]. Further, the fold change is 0.977 (inactive) and 0.883 (inactive) in test [15] (stronger effect = lower value); 1.26 and 0.923 in test [15] (setting [22]). Further, the cell count was 10000 and 7810 in [15] (setting [23]); 10300 and 8850 in test [15] (setting [24]). Besides, the result in test [16] was inactive. Also, the z-score in test [17] is 0.31 (inactive) and 0.705 (inactive).

`c1cncc(C2=NCCC2)c1`: the parasite load remaining in [7] was 113% (inactive). The viability in test [7] stood at 106%. In addition, the red/green cell ratio (normalised) in [8] is 0.94 (inactive). Besides, the normalised cell number in test [8] (setting [20]) was 1; in test [8] (setting [21]), 0.94. The fold change in [15] (stronger effect = lower value) was 0.891 (inactive); in [15] (setting [22]), 1.54. The figures for the cell count in test [15] (setting [23]) and in [15] (setting [24]) were 7680 and 8620, respectively. In test [18], the luciferase signal is 48 AU (inactive).

For `C[C@]12N[C@H](Cc3ccccc31)c1ccccc12`, the period change in test [10] is 0.055 h (inactive). Also, the parasite load remaining in test [7] is 44.8% (inactive) and 97.8% (inactive). The viability in [7] was 70.4% and 87.5%. Besides, the inhibition in test [11] was -1% (inactive). In addition, the fluorescence ratio (interference) in test [12] is 1 (inactive). In addition, the remaining activity in test [13] was 117% (inactive); in test [14], 89.7% (inactive). Further, the fold change in test [15] (stronger effect = lower value) is 1.14 (inactive) and 0.978 (inactive) and 0.959 (inactive); in [15] (setting [22]), 0.783 and 1.01 and 0.875. In addition, the cell count in test [15] (setting [23]) was 10200 and 8980 and 9270; in test [15] (setting [24]) it was 8990 and 9190 and 9660. In addition, in test [16], the outcome was inactive. In addition, the z-score is 0.143 (inactive) in [19] (MELAS cybrid survival, CellTiter-Glo 48 h, stronger effect = higher value); 0.47 in [19] (Rieske KO mouse fibroblast survival, CellTiter-Glo 72 h); -0.205 (inactive) and 0.805 (inactive) in [17].
